Values joined by “and” are separate entries in the source; they are usually repeats but may differ in a detail not shown here. Equal values may be shown once. Unmarked numbers belong to inactive results.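 How the source made its calls: active means compounds whose GFP signal falls below 65% of the DMSO control level; inconclusive means fewer than 70 yeast cells counted in the well; inactive means the rest.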

The experiment can be described thus: TOR branch reporter RPL19A-GFP response – cell-based, S. cerevisiae, third cherry pick, flow cytometry, confirmation (AID 504336).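 Further: median GFP fluorescence of all gated yeast cells by flow cytometry; ratio of well median fluorescence to plate mean of DMSO wells with DMSO = 100%.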 As to conditions: S. cerevisiae RPL19A-GFP strain, 3 h, at 10 µM, hits give low values. (A flow cytometer gives signals particle by particle.)

For the molecule `Cc1nc(Nc2ccc(Cl)cc2)c(C#N)c(=O)[nH]1`, the GFP response relative to DMSO was 102%.

For `COc1ccc(-c2cc(C(F)(F)F)nc(S(C)(=O)=O)n2)cc1OC`, the GFP response relative to DMSO is 99.6% and 103%.

Regarding `Nc1c(O)ccc2c1C(=O)c1ccccc1C2=O`, the GFP response relative to DMSO was 102%.

As for `CSc1nc(Nc2ccc(Cl)cc2)c(C#N)c(=O)[nH]1`, the GFP response relative to DMSO is 98.3%.

Turning to `Cc1cn2c(N)c(C=C3C=C(Cl)C(=O)C(Cl)=C3)c(=O)nc2s1`, the GFP response relative to DMSO is 104%.

`Cc1ccc(Nc2cc(=O)[nH]c(=O)[nH]2)cc1Cl`: the GFP response relative to DMSO was 100%.

Consider `COc1ccc(OC)c(N/C(C)=C/C(=O)c2ccccc2)c1`, for which the GFP response relative to DMSO was 103%.

As to `C=CCNc1ncnc2ccc(Br)cc12`, the GFP response relative to DMSO is 99.3%.

Regarding `C/C(=N\NC(=O)c1cccc2ccccc12)c1cccnc1`, the GFP response relative to DMSO was 98.3%.

In the case of `Cc1ccc(-c2cc(C(F)F)nc(S(C)(=O)=O)n2)cc1`, the GFP response relative to DMSO was 96.2%.

For `C/C(=C\C(=O)c1ccc(Cl)cc1)Nc1ccc(Br)cc1`, the GFP response relative to DMSO was 100%.

As for `CCC(C)Nc1nc(N)c([N+](=O)[O-])c(Nc2ccccc2OC)n1` (centres undefined), the GFP response relative to DMSO is 105%.

Take `Brc1ccc2ncnc(NCc3ccccc3)c2c1`: the GFP response relative to DMSO is 102%.

`CCC(C)Nc1nc(N)c([N+](=O)[O-])c(Nc2cc(OC)ccc2OC)n1` (centres undefined): the GFP response relative to DMSO was 96.5%.

For the molecule `CC(=O)CC(=O)Nc1ccc(C(N)=O)cc1`, the GFP response relative to DMSO was 100%.

Regarding `CNc1nc(N)c([N+](=O)[O-])c(Nc2cccc(Cl)c2)n1`, the GFP response relative to DMSO was 94.1%.

As to `COC1=C/C(=C/c2c(N)n3cc(C)sc3nc2=O)C=CC1=O`, the GFP response relative to DMSO was 103%.

With `COc1ccccc1-c1cc(C(F)(F)F)nc(S(C)(=O)=O)n1`, the GFP response relative to DMSO was 96.2%.

In the case of `Cn1cccc1C(=O)Nc1nc(-c2ccccn2)cs1`, the GFP response relative to DMSO was 102%.

In the case of `Cc1ccc(NC(=O)O/N=C2\CCCCC2c2ccc([N+](=O)[O-])cc2[N+](=O)[O-])cc1` (centres undefined), the GFP response relative to DMSO is 102%.

Turning to `Cn1c(=O)c2c(n3cnnc13)-c1ccccc1CC21CCCC1`, the GFP response relative to DMSO is 102%.

With `Cn1c(NCCCO)nc2c(c1=O)C1(CCCCC1)Cc1ccccc1-2`, the GFP response relative to DMSO is 102%.

With `CC(=O)C(Cl)C(=O)Nc1ccccc1` (centres undefined), the GFP response relative to DMSO was 98.8%.

Take `CC(=O)Nn1cnc2c(c1=O)C1(CCCCC1)Cc1ccccc1-2`: the GFP response relative to DMSO is 99.1%.

Turning to `O=C1c2ccccc2C(=O)c2c1cccc2N(CCO)CCO`, the GFP response relative to DMSO was 99.8%.

On to `COc1cccc(NC(=O)CC(C)=O)c1`, for which the GFP response relative to DMSO was 99.1%.

As for `OCCNc1ncnc2ccc(Br)cc12`, the GFP response relative to DMSO was 99.8%.

As for `C/C(=N\NC(=O)c1ccccc1)c1ccccc1F`, the GFP response relative to DMSO was 98.3%.

Turning to `OCc1ccc(O)c2ncccc12`, the GFP response relative to DMSO is 101%.

Take `O=C(Nc1ccc(-c2nc3ccccc3o2)cc1)c1cccnc1`: the GFP response relative to DMSO is 101%.

For the molecule `Cc1cccc(C)c1Nc1ncnc(N)c1[N+](=O)[O-]`, the GFP response relative to DMSO is 98.5%.

In the case of `COc1cccc2c(O)cc(=O)n(C)c12`, the GFP response relative to DMSO is 99.6%.

For `Cc1ccc2c(Cl)cc(Cl)c(OCC(=O)O)c2n1`, the GFP response relative to DMSO was 104%.

For `COc1ccccc1-c1cc(C(F)(F)F)nc(S(=O)(=O)CCCC(=O)NC(C)C)n1`, the GFP response relative to DMSO was 94.4% and 99.1%.

For the molecule `C/C(=C\C(=O)c1ccc(C)cc1)Nc1cccc(O)c1`, the GFP response relative to DMSO is 99.3%.

In the case of `Cc1ccc2c(C)ccc(O)c2n1`, the GFP response relative to DMSO is 103%.

As for `COc1ccc(N/C=C/C(=O)c2ccc(Cl)cc2)cc1`, the GFP response relative to DMSO is 102%.

Turning to `O=C(Nc1ccccc1)O/N=C1\CCCCC1c1ccc([N+](=O)[O-])cc1[N+](=O)[O-]` (centres undefined), the GFP response relative to DMSO is 96.5%.

As to `CCOC(=O)CS(=O)(=O)c1nc(-c2ccccc2)cc(C(F)(F)F)n1`, the GFP response relative to DMSO was 93.1%.

The values are drawn from PubChem BioAssay AID504336 (NMMLSC, 2011).
